In PubChem BioAssay (NCATS):
Several values for one entry are separate records, joined by “and”; a condition that tells them apart may be missing. Equal values may be shown once. Results filed as inconclusive are left out. Unmarked numbers belong to inactive results. Activity calls are given as the source filed them. Unless noted, the call rests on the fitted dose curve; in most records, active means well fitted curve in the direction sought with a large enough effect; inconclusive means small, poorly fitted or top-dose-only effect, or another doubt; inactive means no such curve, though single readings can be large; an effect the other way counts as inactive or inconclusive.

Legend:
[1] = target: Cytochrome P450 2C9 (Homo sapiens) (UniProt P11712); assay: Cytochrome P450 family 2 subfamily C member 9 (CYP2C9) small molecule antagonists: luciferase biochemical (cell-free) qHTS assay (AID 1645842; active means well fitted curve in the direction sought with a large enough effect in the repeat runs; an effect the other way counts as inactive or inconclusive; further: nearly all actives have a fitted effect of over 55% in size); conditions: P450-Glo CYP2C9 enzyme assay, luciferin luminescence; series mostly up to 57.4 µM
Chain of Cytochrome P450 2C9 (Homo sapiens) (P11712 whole entry, looked up): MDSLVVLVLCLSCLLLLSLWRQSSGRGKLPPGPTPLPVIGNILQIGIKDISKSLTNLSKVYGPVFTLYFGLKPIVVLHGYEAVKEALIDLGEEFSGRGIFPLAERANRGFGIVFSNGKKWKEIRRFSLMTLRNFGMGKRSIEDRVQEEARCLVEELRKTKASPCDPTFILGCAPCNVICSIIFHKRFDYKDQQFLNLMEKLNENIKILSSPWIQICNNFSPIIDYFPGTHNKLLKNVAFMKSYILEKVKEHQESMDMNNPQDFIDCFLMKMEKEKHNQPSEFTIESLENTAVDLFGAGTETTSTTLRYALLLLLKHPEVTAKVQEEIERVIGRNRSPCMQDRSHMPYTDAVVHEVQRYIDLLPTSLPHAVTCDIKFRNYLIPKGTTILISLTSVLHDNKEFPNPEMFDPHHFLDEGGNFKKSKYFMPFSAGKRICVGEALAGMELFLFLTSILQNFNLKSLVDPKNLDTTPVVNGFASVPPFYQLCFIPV
In short: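 P450-Glo CYP2C9 system: proluciferin substrate with enzyme in mix containing 0.4% BSA, 10 min at room temperature, then NADPH regeneration solution added and incubated 1 h at 37C. Detection reagent stopped reaction; luminescence read after 20 min as RLU.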

[2] = Primary qHTS for inhibitors of nuclear receptor binding SET domain protein 2 (NSD2) in an isogenic RCH-ACV NSD2 p.E1099K mutant (9B) (AID 1645876); conditions: RCH-ACV NSD2 E1099K (9B) viability, CellTiter-Glo, 72 h; series mostly up to 44.9 µM; further: nearly all actives have a fitted effect of over 70% in size
[3] = Primary qHTS for inhibitors of nuclear receptor binding SET domain protein 2 (NSD2) in an RCH-ACV wild type WT cells (2C) (AID 1645877); conditions: RCH-ACV (leukaemia line) NSD2 WT (2C) viability, CellTiter-Glo, 72 h; series mostly up to 44.9 µM; further: nearly all actives have a fitted effect of over 70% in size
On the % scale 0 is the no-effect control and ±100 the full control effect; potency means the concentration at half of the fitted maximal effect.

SMILES | activity change, negative = inhibition [1] | Potency [2] | Potency [3] | Potency [1]
CNC1CN(c2ccc3c(=O)c(C(=O)O)cn(-c4nccs4)c3n2)CC1OC (stereo unspecified) | 4.23% [at 11.5 µM] | 0.0836 µM (active) | 0.0297 µM (active) | –
COc1ccc(Cl)c(Nc2ncnc3cc(OCC4CCN(C)CC4)c(OC)cc23)c1 | – | 13.2 µM (active) | 13.2 µM (active) | inactive
COc1cc2c(cc1NS(=O)(=O)c1ccc(Br)cc1C)n(C)c(=O)n2C | – | 7.28 µM (active) | 7.28 µM (active) | 1.69 µM (active)
N#Cc1cc(CN2CCC(Nc3ncnc4sc(Cl)cc34)CC2)ccc1F | – | 14.5 µM (active) | 20.5 µM (active) | inactive
COc1cc(CCc2cc(NC(=O)c3ccc(N4CC(C)NC(C)C4)cc3)n[nH]2)cc(OC)c1 (stereo unspecified) | – | 9.16 µM (active) | 10.3 µM (active) | inactive
C[C@@H](NC(=O)c1ccc(C#Cc2cccc(F)c2)cn1)C(C)(C)O | – | inactive | inactive | 16.9 µM (active)
Cc1nc(C(=O)N2CCC[C@H]2Cc2nnc(-c3ccccc3)o2)c(-c2ccccc2F)s1 | – | inactive | inactive | 10.7 µM (active)
Cn1ncc(Cl)c1-c1cc(C(=O)NC(CN)Cc2ccc(F)c(F)c2)oc1Cl (stereo unspecified) | – | 728 nM (active) and 833 nM (active) | 817 nM (active) and 742 nM (active) | 8.49 µM (active)
CCS(=O)c1nc(-c2cccc(OCc3ccccc3)c2)cc(C(F)(F)F)n1 (stereo unspecified) | – | 5.15 µM (active) | 3.25 µM (active) | 10.7 µM (active)
O=C(c1ccccn1)N(Cc1cccs1)C1(C(=O)NC2CCCCC2)CCCCC1 | – | inactive | inactive | 9.52 µM (active)
Fc1ccc(-c2nc(C3CCNCC3)sc2-c2ccnc(NC3CC3)n2)cc1 | – | 8.17 µM (active) | 6.49 µM (active) | 16.9 µM (active)
Cn1c(=O)c(F)c(Nc2ccc(I)cc2F)c2c(=O)n(CC(O)CO)cnc21 (stereo unspecified) | – | 23 µM (active) | 23.1 µM (active) | 9.52 µM (active)
CN(C)Cc1ccc(-c2cnn3c(-c4cccc(NC(=O)c5cccc(C(F)(F)F)c5)c4)ccnc23)cc1 | – | 3.65 µM (active) | 4.09 µM (active) | 7.56 µM (active)
O=C(Nc1ccc(C(O)(C(F)(F)F)C(F)(F)F)cc1)c1ccc(C(F)(F)F)cc1 | – | 5.78 µM (active) | 5.78 µM (active) | 10.7 µM (active)
CN1CCC(c2cn(C)c3ccc(OS(=O)(=O)c4c(F)cccc4F)cc23)CC1 | – | 18.3 µM (active) | 23 µM (active) | 9.52 µM (active)
CCCC(Nc1nc(-c2ccc(NC(=O)NCC)c(OC)c2)ncc1C)c1cccnc1 (stereo unspecified) | – | 0.183 µM (active) | 0.115 µM (active) | 0.239 µM (active)
CC(C)OC(=O)N1CCC(Oc2ncnc3c2cnn3-c2ccc(S(C)(=O)=O)cc2F)CC1 | – | inactive | inactive | 3.79 µM (active)
CCCCC1CCC(c2nc(-c3ccncc3)no2)CC1 (stereo unspecified) | – | inactive | inactive | 5.35 µM (active)
COCC(=O)NC/C=C/c1ccc2ncnc(Nc3ccc(Oc4ccc(C)nc4)c(C)c3)c2c1 | – | 20.5 µM (active) | 16.3 µM (active) | 8.49 µM (active)

SMILES | activity change, negative = inhibition [1] | Potency [2] | Potency [3] | Potency [1]
O=C(NNc1nc2cc(F)ccc2n2cccc12)c1cnccn1 | – | 0.817 µM (active) | 0.916 µM (active) | inactive
Cc1cc(-c2cnc(N)c3c(-c4ccc5scnc5c4)csc23)n(C)n1 | – | 4.59 µM (active) | 5.78 µM (active) | 10.7 µM (active)
O=C(Nc1ccc(Cl)cc1)C1CCCN(C(=O)c2cccc(-c3ccco3)c2)C1 (stereo unspecified) | – | 14.5 µM (active) | 23 µM (active) | 15.1 µM (active)
O=C(CCl)Nc1cccc(NC2=NS(=O)(=O)c3ccccc32)c1 | – | 9.34 µM (active) | 6.61 µM (active) | 15.1 µM (active)
O=C(Nc1ccc2[nH]nc(-c3ccncc3)c2c1)[C@@H]1CCN(CC(=O)N2CCN(c3ccc(-c4ncccn4)cc3)CC2)C1 | – | 9.16 µM (active) and 14.8 µM (active) | 10.3 µM (active) and 11.8 µM (active) | 6.74 µM (active) and 1.69 µM (active)
CCNC(=O)c1noc(-c2cc(Cl)c(O)cc2O)c1-c1ccc(OC)cc1 | – | 0.129 µM (active) | 0.115 µM (active) | 3.38 µM (active)
CC(=O)NC(C)c1cnc(-c2cnc(Oc3ccc(OC(C)C)cc3)s2)s1 (stereo unspecified) | – | 10.3 µM (active) | 8.17 µM (active) | 9.52 µM (active)
O=S(=O)(NCc1cccc2ccccc12)c1cc(Cl)c(Oc2cccc(N3CCNCC3)c2)s1 | – | 7.28 µM (active) | 5.78 µM (active) | 1.69 µM (active)
COc1ccc(C2(CNC(=O)c3ccc(NC(=O)c4ccco4)cc3)CCOCC2)cc1 | – | inactive | inactive | inactive
CN(C)C(=O)NC1(c2ccccc2)CCN(CCC[C@]2(c3ccc(Cl)c(Cl)c3)CCCN(C(=O)c3ccccc3)C2)CC1 | – | 3.25 µM (active) | 2.9 µM (active) | 21.3 µM (active)
CN(C)C(=O)C(=O)c1cn(C)c2cc(Cl)c(C(=O)N3CCC(Cc4ccc(F)cc4)CC3)cc12 | – | 23 µM (active) | 23 µM (active) | inactive
O=C(NCCN1CCN(c2cccc3c2OCCO3)CC1)c1ccc(F)cc1 | – | inactive | inactive | 19 µM (active)
Cc1ccc(S(=O)(=O)NCc2ccc(C(=O)NCCN(Cc3ccccc3)C(C)C)cc2)cc1 | – | 16.3 µM (active) | 23 µM (active) | 9.52 µM (active)
Nc1nccc(-c2c(-c3ccc(F)cc3)ncn2C2CCCCC2)n1 | – | 9.16 µM (active) and 11.8 µM (active) | 14.5 µM (active) and 10.5 µM (active) | 16.9 µM (active)
COc1cc2ncnc(Nc3ccc(O)c(Br)c3)c2cc1OC | – | 11.6 µM (active) and 10.5 µM (active) | 13 µM (active) and 14.8 µM (active) | 5.35 µM (active)
Cc1nc(Nc2cnn(C3CCNCC3)c2)nc2c1N(C)C(=O)c1cc3ccccc3cc1N2C | – | 5.15 µM (active) | 2.05 µM (active) | 1.07 µM (active)
Cc1cc(F)ccc1[C@H]1C[C@@H](N2CCN3C(=O)CC[C@H]3C2)CCN1C(=O)N(C)[C@H](C)c1cc(C(F)(F)F)cc(C(F)(F)F)c1 | – | 23 µM (active) | 14.5 µM (active) | 10.7 µM (active)
Cn1c(=O)c2c(ncn2Cc2ccc(C(C)(C)C)cc2)n(C)c1=O | – | 6.49 µM (active) | 7.28 µM (active) | 23.9 µM (active)
CC(C)CCNc1ncccc1C(=O)N1CCN(Cc2ccccc2)CC1 | – | inactive | inactive | 10.7 µM (active)

SMILES | activity change, negative = inhibition [1] | Potency [2] | Potency [3] | Potency [1]
CNC(C)C(=O)NC(C(=O)N1CCCC1C(=O)Nc1snnc1-c1ccccc1)C1CCCCC1 (stereo unspecified) | – | inactive | inactive | inactive
CN(c1ccc(NC(=O)Nc2ccccc2)cc1)S(=O)(=O)c1cnn(-c2ccc(F)cc2)c1 | – | 20.5 µM (active) | 16.3 µM (active) | 0.425 µM (active)
COc1c(C)cnc(Cn2cc(C#CCC(C)(C)O)c3c(Cl)nc(N)nc32)c1C | – | 0.129 µM (active) | 0.145 µM (active) | 2.39 µM (active)
COC(=O)c1ccc(N2CCN(C)CC2)c(NC(=O)c2cccc(OC)c2)c1 | – | inactive | inactive | inactive
O=C(NCc1cccs1)c1cc2nc(-c3ccco3)cc(C(F)(F)Cl)n2n1 | – | inactive | inactive | 0.301 µM (active)
O=C(Nc1cccnc1)c1cc(-c2ccnc(F)c2)ccc1OCc1ccccc1 | – | inactive | inactive | 1.51 µM (active)
CCOC(=O)N1c2ccc(C(F)(F)F)cc2C(N(Cc2cc(C(F)(F)F)cc(C(F)(F)F)c2)C(=O)OC)CC1CC (stereo unspecified) | – | inactive | inactive | inactive
Cc1cc(C(C)Nc2ccccc2C(=O)O)c2nc(N3CCOCC3)cc(=O)n2c1 (stereo unspecified) | – | 0.409 µM (active) | 0.728 µM (active) | 8.49 µM (active)
Cc1c(C(=O)Nc2ccc(N3CCC(N4CCOCC4)CC3)c(C#N)c2)cnn1-c1ccc(Cl)cc1 | – | 0.23 µM (active) | 0.23 µM (active) | 2.13 µM (active)
CC(C)(C)c1ccc(C(=O)Nc2cn3cc(-n4ccnc4)ccc3n2)cc1 | – | inactive | inactive | 7.56 µM (active)
NCC1CCN(c2nccc(-c3ccc4ccccc4c3)n2)CC1 | – | 1.86 µM (active) | 1.18 µM (active) | 0.849 µM (active)
O=S(=O)(Nc1ccccc1N1CCCCC1)c1ccc(Cl)s1 | – | inactive | inactive | 5.35 µM (active)
O=C(NCCN1CCOCC1)c1cc2c(Oc3ccc(NC(=O)C4(C(=O)Nc5ccc(F)cc5)CC4)cc3)ccnc2[nH]1 | – | 23 µM (active) | 12.9 µM (active) | 12 µM (active)
C=CC(=O)Nc1cc(-n2c(=O)ccc3cnc4ccc(-c5ccc(NS(C)(=O)=O)cc5)cc4c32)ccc1C | – | 3.26 µM (active) | 3.66 µM (active) | 1.51 µM (active)
Cc1cccc(N2CCN(C(=O)c3cc(S(=O)(=O)N(C)C)ccc3N3CCCC3)CC2)c1C | – | inactive | inactive | 13.5 µM (active)
CN(C)CC#CCCC(=O)C(O)(c1ccccc1)C1CCC1 (stereo unspecified) | – | inactive | inactive | 10.7 µM (active)
Cc1cc2occ(CN(C)CCN(C)Cc3cn(-c4cccc(C(F)(F)F)c4)c4ccccc34)c(=O)c2cc1C | – | 7.28 µM (active) | 7.28 µM (active) | 21.3 µM (active)
CNS(=O)(=O)c1ccccc1Nc1nc(Nc2ccc(N3CCN(C)CC3)cc2OC)ncc1Br | – | 0.649 µM (active) | 0.728 µM (active) | inactive
COc1cc(NC(=O)c2cc(C3CC3)on2)c(OC)cc1Cl | – | inactive | inactive | 10.7 µM (active)
